Laboratory results: PubChem BioAssay (Tox21)
Several values for one entry are separate records, joined by “and”; a condition that tells them apart may be missing. Equal entries are not always repeated. Records with an inconclusive call do not appear. Activity calls are given as the source filed them. Calls follow the shape of the dose curve; as a rule, active = well fitted cell-killing curve with a large enough effect in the repeat runs; inconclusive = weak or mixed curves, or effect the other way; inactive = flat fitted curve, though single readings scatter.

Experiment: cAMP Responsive Elements (CRE) small molecule antagonists, cell-based qHTS assay: qHTS cell viability counter screen (AID 2060913); also: nearly all actives have a fitted effect of over 40% in size
Conditions: CRE-bla HEK293T viability, CellTiter-Glo luminescence, 5 h; series mostly up to 92.4 µM; viability change, negative = cytotoxic: at the top concentration
Text: U.S. Tox21 Program National Center for Advancing Translational Sciences [NCATS] Division of Preclinical Innovation [DPI] U.S. Environmental Protection Agency [EPA] National Institutes of Environmental Health Sciences [NIEHS] National Toxicology Program [NTP] U.S. Food and Drug Administration [FDA] Tox21 Assay Overview: CREB (cyclic-AMP Responsive Element Binding Protein) is a cellular transcription factor. It binds to certain DNA sequences called cAMP Responsive Elements (CRE) and regulates the transcription of the genes. […] This cell line can be used to find agonists/antagonists of the cyclic AMP signaling pathway. The activation of the report gene under culture conditions can be detected by fluorescence intensity. This cell line has been used to screen the Tox21 10K compound library to identify agonists that induce oxidative stress. The cytotoxicity of the Tox21 compound library against the CRE-bla cell line was tested in parallel by measuring the cell viability using CellTiter-Glo assay (Promega, Madison, WI) in the same wells.
Tox21 Assay Protocol Summary: CRE-bla Hek 293T cells were suspended in assay medium (DMEM containing 10% dialyzed FBS, 0.1 mM NEAA, 1 mM sodium pyruvate and 25 mM HEPES) and dispensed at 2,000 cells/4 uL /well into 1536-well black wall/clear bottom plates using a Multidrop Combi (ThermoFisher Scientific, Waltham, MA) dispenser. After the assay plates were incubated at 37 C/5% CO2 for 18 hrs, 23 nL of compounds dissolved in DMSO, positive controls or DMSO only was transferred to the assay plate by a pintool workstation (Kalypsys, San Diego, CA), followed by addition of 1 uL of 1.25uM NKH477 (0.25 uM as final concentration) in assay medium using a Flying Reagent Dispenser (Aurora Discovery, San Diego, CA). The plates were incubated at 37 C and 5% CO2 for 3 hrs. Then 1 uL of LiveBLAzer B/G FRET substrate (Invitrogen, Carlsbad, CA) was added to each well using Bioraptr Flying Reagent Dispenser (FRD, Aurora Discovery, San Diego, CA). The plates were incubated at room temperature for 2 h, then fluorescence intensities were measured using an Envision plate reader (PerkinElmer, Shelton, CT) at Excitation 405nm, Emission 460nm and 530nm. The % activity was determined from the ratio of 460nm/530nm. For cell viability readout that measures cytotoxicity, 4 uL /well of CellTiter-Glo reagent was added into the assay plates using Bioraptr FRD. After 30 min incubation at room temperature, the luminescence intensity in the assay plates was measured using a ViewLux (PerkinElmer, Shelton, CT) plate reader.
% is scaled to controls: 0 for no effect and ±100 for the full control effect; potency is read from the fitted curve at half-maximal effect.

SMILES	viability change, negative = cytotoxic	Potency
O=C1CC[C@@]2(O)[C@H]3Cc4ccc(O)c5c4[C@@]2(CCN3CC2CC2)[C@H]1O5	-3.23% [at 42.5 µM] (inactive)	
CC(C)CC(C)N (stereo not given)	-1.38% (inactive)	
CC(C)N(C(=O)CCl)c1ccccc1		inactive
Cn1c(-c2ccccc2)cc(-c2ccccc2)[n+]1C		inactive
SCc1ccco1	-0.351% (inactive)	
Clc1ccc(COC(Cn2ccnc2)c2ccc(Cl)cc2Cl)cc1 (stereo not given)		50.8 µM (active) and 45.1 µM (active)
C[C@]12CC[C@@H]3c4ccc(OC(=O)N(CCCl)CCCl)cc4CC[C@H]3[C@@H]1CC[C@@H]2O	-0.486% [at 42.5 µM] (inactive)	
O=P(Cl)(Cl)Cl	-4.83% (inactive)	
C[C@H]1C(=O)O[C@@H]2CCN3CC=C(COC(=O)[C@](C)(O)[C@]1(C)O)[C@H]23		inactive
CC(C)(C)CC(C)(C)c1ccc(O)cc1		43.3 µM (active)
CC(C)C(C)(N)C#N (stereo not given)	-6.65% (inactive)	
C[C@]12CC[C@H]3[C@@H](CCC4=CC(=O)CC[C@@]43C)[C@@H]1CC[C@@H]2O	-4.48% (inactive)	
CCCCn1cc[n+](C)c1		inactive
Brc1ccccc1	10.5% (inactive)	
NNC(=S)NN		inactive
NC1(c2ccccc2)CCCCC1	-0.844% (inactive)	
CCOP(=O)(OCC)Oc1ccc([N+](=O)[O-])cc1	-12.7% (inactive)	
CC(Cc1ccc(OCC(=O)O)cc1)NCC(O)c1csc(C(F)(F)F)n1 (stereo not given)	-1.59% (inactive)	
Clc1cccc(Cl)c1		inactive
OCCCBr	4.83% (inactive)	

SMILES	viability change, negative = cytotoxic	Potency
ClP(Cl)(Cl)(Cl)Cl	-1.69% (inactive)	
CC(O)(CS(=O)(=O)c1ccc(F)cc1)C(=O)Nc1ccc(C#N)c(C(F)(F)F)c1 (stereo not given)	0.443% [at 42.5 µM] (inactive)	
CC(C)O.CC(C)O.OCCN(CCO)CCO.OCCN(CCO)CCO.[Ti]	2.61% (inactive)	
CCO[C@H]1O[C@@H]2OC3(C)CC[C@H]4[C@H](C)CC[C@@H]([C@H]1C)[C@@]24OO3	-0.238% [at 42.5 µM] (inactive)	
ClCc1ccc(Cl)cc1Cl	10.5% (inactive)	
CN(C)CCO		inactive
COc1ccc2c(c1OC)C(=O)O[C@H]2[C@@H]1c2cc3c(cc2CCN1C)OCO3	-7.57% [at 42.5 µM] (inactive)	
O=[N+]([O-])O[C@H]1CO[C@H]2[C@@H]1OC[C@H]2O[N+](=O)[O-]	-0.191% [at 42.5 µM] (inactive)	
N#CCc1ccccc1	0.757% (inactive)	
O=C(Cl)c1ccccc1F	5.67% (inactive)	
CCCCNC(=O)OCC#CI	-12.8% (inactive)	
COC(C)(C)CCC[C@H](C)C/C=C/C(C)=C/C(=O)OC(C)C	-3.77% (inactive)	
OC(c1ccccc1)(c1ccccc1)C1CCNCC1	0.247% [at 42.5 µM] (inactive)	
CCCC[N+]1(C)CCCCC1		inactive
CCCCCCCCCCCCCCCC[n+]1ccccc1		57 µM (active) and 54.5 µM (active) and 56.2 µM (active)
CCCCCCCCCCCCCCCC[N+](C)(C)C		54.5 µM (active)
CC[C@H]1C[C@@H]2C[C@H]3c4[nH]c5ccc(OC)cc5c4CCN(C2)[C@@H]13	-2.75% (inactive)	
S=C=Nc1ccccc1	-15.8% (inactive)	
Nc1cc(Cl)cc(Cl)c1		inactive
ClC1=C(Cl)C2(Cl)C(CBr)CC1(Cl)C2(Cl)Cl (stereo not given)		inactive
